Active and inactive are the calls of the source.

The first experiment has as its system XIP peptide (Xip251-270) binding. Briefly: XIP fragment 251-270 binding compounds – biochemical, small-molecule microarray, fluorescence 635/667 nm, 0.1 µg/mL protein, primary screen (AID 1182). The settings on record: fluorescent protein binding, 635 nm, higher = more signal, called active from +8 up or from −8 down.
`CCOC(=O)[C@H](CC(C)C)NC(=O)CCC1CC(OC(=O)NCc2cccc3ccccc23)CC2(CCCC(COC(=O)NCc3ccncc3)O2)O1` (stereo partly drawn): the composite z-score is 1.56 (inactive).

For the molecule `CCN1C(=O)[C@H]2[C@H]3[C@H](O)[C@H](O)CC(=NO[C@@H](C)c4cn([C@H](CO)Cc5ccccc5)nn4)[C@@H]3CC[C@H]2C1=O`, the composite z-score was 1.13 (inactive).

Regarding `CC(C)CON=C1C[C@@H](O)[C@@H](O)[C@@H]2[C@@H]3C(=O)N(c4cccc(Oc5ccccc5)c4)C(=O)[C@@H]3CC[C@@H]12`, the composite z-score was -0.347 (inactive).

`CCC=CCCC(OC(=O)c1ccc(Br)cc1)C1=CCCCC1=O` (stereo not drawn): the composite z-score is 0.84 (inactive).

Turning to `Cc1cc2c(nc1C)CCCCN2CC(C)ON=C1[C@H]2CCn3c(=O)n(-c4ccccc4)c(=O)n3[C@H]2[C@H](O)[C@@H]2O[C@H]12` (stereo partly drawn), the composite z-score is -0.239 (inactive).

For `COc1ccc(COC(=O)NN=C2C[C@@H](O)[C@@H](O)[C@@H]3[C@@H]4C(=O)N(c5cccc(Oc6ccccc6)c5)C(=O)[C@@H]4CC[C@@H]23)cc1`, the composite z-score was -0.378 (inactive).

`CC(C)CON=C1C[C@@H](O)[C@@H](O)[C@@H]2[C@@H]3C(=O)N(Cc4ccc5c(c4)OCO5)C(=O)[C@@H]3CC[C@H]12`: the composite z-score is 0.798 (inactive).

As for `CCOC(=O)[C@H](CC(C)C)NC(=O)CCC1CC(OC(=O)NCc2ccc3c(c2)OCO3)CC2(CCCC(COC(=O)NCC(c3ccccc3)c3ccccc3)O2)O1` (stereo partly drawn), the composite z-score was 0.717 (inactive).

As for `COC(=O)[C@H](C)NC(=O)CCC1CC(OC(=O)NCc2ccc3c(c2)OCO3)CC2(CCCC(COC(=O)NCC3CCCCC3)O2)O1` (stereo partly drawn), the composite z-score is 0.655 (inactive).

For the molecule `CCOC(=O)[C@H](CC(C)C)NC(=O)CCC1CC(OC(=O)NCc2cccc3ccccc23)CC2(CCCC(COC(=O)NCCCN3CCCC3=O)O2)O1` (stereo partly drawn), the composite z-score was -0.0359 (inactive).

Regarding `O=C1[C@H]2[C@H]3[C@H](O)[C@H](O)CC(=NOC[C@@H](O)COCc4ccco4)[C@@H]3CC[C@H]2C(=O)N1C[C@@H]1CCCO1`, the composite z-score was 0.0071 (inactive).

Turning to `C[C@@H](c1ccccc1)N1C(=O)[C@H]2[C@H]3[C@H](O)[C@H](O)CC(=NO[C@@H]4O[C@H](CO)[C@@H](O)[C@H](O)[C@H]4O)[C@H]3CC[C@H]2C1=O`, the composite z-score is -0.0033 (inactive).

With `COC(=O)CC=C[C@@H](C)[C@@H](C=NO[C@H](C)c1cn([C@@H]2COC[C@H]2O)nn1)NS(=O)(=O)c1ccc(C)cc1`, the composite z-score is -0.362 (inactive).

Turning to `COC(=O)NCC=Cc1nc(CCCO)co1`, the composite z-score was -0.755 (inactive).

In the case of `CON=C(C)CCC(=O)OC[C@H]1O[C@H](c2ccccc2)C=C[C@@H]1Oc1ccc(OC)cc1`, the composite z-score was 0.103 (inactive).

As to `CC(C)=CCCC(C)=CCON=C1C[C@@H](O)[C@@H](O)[C@@H]2[C@@H]3C(=O)N(c4ccc(F)cc4F)C(=O)[C@@H]3CC[C@H]12`, the composite z-score is -0.163 (inactive).

With `COc1cccc([C@H]2Oc3ccc(OC)cc3C(=NOC[C@@H](O)COCc3ccco3)[C@@H]2O)c1`, the composite z-score is 0.252 (inactive).

In the case of `O=c1n(Cc2cc3c(cc2Cl)OCO3)c(=O)n2n1CC[C@@H]1C(=NOCc3ccccc3)[C@H]3O[C@H]3[C@@H](O)[C@@H]12`, the composite z-score was 0.0872 (inactive).

In the case of `COc1ccc(O[C@H]2C=C[C@@H](c3ccccc3)O[C@@H]2COC(=O)CCC(C)=NO[C@@H]2O[C@H](COC(C)=O)[C@@H](OC(C)=O)[C@H](OC(C)=O)[C@H]2OC(C)=O)cc1`, the composite z-score was 0.427 (inactive).

In the case of `COc1ccc(O[C@H]2C=C[C@@H](c3ccccc3)O[C@@H]2COC(=O)CCC(C)=NOC[C@@H](O)[C@H]2O[C@@H]3OC(C)(C)O[C@@H]3[C@H]2O)cc1`, the composite z-score was 0.162 (inactive).

For the molecule `CC(C)=NO[C@H](C)c1cn([C@H](CO)Cc2ccccc2)nn1`, the composite z-score is -0.662 (inactive).

Take `O=C1[C@H]2[C@H]3[C@H](O)[C@H](O)CC(=NOCc4ccccc4)[C@@H]3CC[C@H]2C(=O)N1C[C@@H]1CCCO1`: the composite z-score is -0.308 (inactive).

Consider `COC(=O)[C@H](C)NC(=O)CCC1CC(OC(=O)NCCc2ccc(F)cc2)CC2(CCCC(COC(=O)NCCC(C)C)O2)O1` (stereo partly drawn), for which the composite z-score was 0.162 (inactive).

In the case of `COC(=O)[C@H](C)NC(=O)CCC1CC(OC(=O)NCc2ccc3c(c2)OCO3)CC2(CCCC(COC(=O)NCC(c3ccccc3)c3ccccc3)O2)O1` (stereo partly drawn), the composite z-score was 1.93 (inactive).

`COC(=O)CC=C[C@@H](C)[C@@H](C=NOCC[C@@H]1C=C[C@H](OC(C)=O)[C@@H](COC(C)=O)O1)OC`: the composite z-score was -0.198 (inactive).

With `COC(=O)[C@H]1[C@@H](O)[C@@]2(O)c3ccccc3O[C@@]2(c2ccccc2)[C@@H]1c1ccccc1`, the composite z-score was -0.759 (inactive).

Another experiment deals with XIP peptide (Xip251-270). The experiment can be described thus: compounds binding XIP fragment 251-270 – biochemical, small-molecule microarray, fluorescence 635/667 nm, 0.5 µg/mL protein, primary screen (AID 1183). The conditions noted are these: fluorescence 635 nm, higher = more signal.
Consider `O=C1C=C[C@@H](O)[C@@H]2[C@@H]3C(=O)N(c4ccc(F)cc4F)C(=O)[C@@H]3CC[C@@H]12`, for which the composite z-score amounted to 0.165.

Turning to `COc1cccc([C@H]2Oc3ccc(OC)cc3C(=NOC[C@@H](O)[C@H]3O[C@@H]4OC(C)(C)O[C@@H]4[C@H]3O)[C@@H]2O)c1`, the composite z-score is 0.697.

Consider `COCCNC(=O)OCC1CCCC2(CC(OC(=O)NCc3ccc4c(c3)OCO4)CC(CCC(=O)N[C@@H](C)C(=O)OC)O2)O1` (stereo partly drawn), for which the composite z-score was determined as 0.623.

In the case of `CCOC(=O)[C@H](CC(C)C)NC(=O)CCC1CC(OC(=O)NCc2cccc3ccccc23)CC2(CCCC(COC(=O)NCC3CCCCC3)O2)O1` (stereo partly drawn), the composite z-score is 0.539.

`CON=C1[C@H]2CCn3c(=O)n(-c4ccccc4)c(=O)n3[C@H]2[C@H](O)[C@@H]2O[C@H]12`: the composite z-score was determined as 0.491.

Regarding `Cc1cc2c(nc1C)CCCN2CC(O)CN1CCCc2nc(C)c(C)cc21`, the composite z-score is -0.134.

Regarding `CCc1cc2c(nc1CC)CCN(CCC(C)=NOC[C@H]1O[C@H](c3ccccc3)C=C[C@@H]1Oc1ccc(OC)cc1)C2`, the composite z-score stood at 0.431.

With `CO[C@H]1COC(=O)CC=C[C@H](C)[C@@H](OC)COC(=O)[C@@H](C)COC(=O)CC=C[C@@H]1C`, the composite z-score is -0.396.

On to `CO[C@H]1COC(=O)[C@@H](C)COC(=O)[C@H](COCc2ccccc2)NC(=O)CC=C[C@H]1C`, for which the composite z-score is -0.474.

`Cc1ccc(S(=O)(=O)N[C@H]2COC(=O)CC=C[C@H](C)[C@@H](NS(=O)(=O)c3ccc(C)cc3)COC(=O)CC=C[C@@H]2C)cc1`: the composite z-score is -0.019.

Turning to `CCOC(=O)[C@H](CC(C)C)NC(=O)CCC1CC(OC(=O)NCc2cccc3ccccc23)CC2(CCCC(COC(=O)NCc3ccncc3)O2)O1` (stereo partly drawn), the composite z-score came out at 0.53.

`CCN1C(=O)[C@H]2[C@H]3[C@H](O)[C@H](O)CC(=NO[C@@H](C)c4cn([C@H](CO)Cc5ccccc5)nn4)[C@@H]3CC[C@H]2C1=O`: the composite z-score amounted to 0.814.

For `CC(C)CON=C1C[C@@H](O)[C@@H](O)[C@@H]2[C@@H]3C(=O)N(c4cccc(Oc5ccccc5)c4)C(=O)[C@@H]3CC[C@@H]12`, the composite z-score is 0.536.

As to `CCC=CCCC(OC(=O)c1ccc(Br)cc1)C1=CCCCC1=O` (stereo not drawn), the composite z-score was 0.49.

In the case of `Cc1cc2c(nc1C)CCCCN2CC(C)ON=C1[C@H]2CCn3c(=O)n(-c4ccccc4)c(=O)n3[C@H]2[C@H](O)[C@@H]2O[C@H]12` (stereo partly drawn), the composite z-score was found to be 0.7.

In the case of `COc1ccc(COC(=O)NN=C2C[C@@H](O)[C@@H](O)[C@@H]3[C@@H]4C(=O)N(c5cccc(Oc6ccccc6)c5)C(=O)[C@@H]4CC[C@@H]23)cc1`, the composite z-score was -0.206.

Take `CC(C)CON=C1C[C@@H](O)[C@@H](O)[C@@H]2[C@@H]3C(=O)N(Cc4ccc5c(c4)OCO5)C(=O)[C@@H]3CC[C@H]12`: the composite z-score turned out to be 0.202.

`CCOC(=O)[C@H](CC(C)C)NC(=O)CCC1CC(OC(=O)NCc2ccc3c(c2)OCO3)CC2(CCCC(COC(=O)NCC(c3ccccc3)c3ccccc3)O2)O1` (stereo partly drawn): the composite z-score was -0.0305.

`COC(=O)[C@H](C)NC(=O)CCC1CC(OC(=O)NCc2ccc3c(c2)OCO3)CC2(CCCC(COC(=O)NCC3CCCCC3)O2)O1` (stereo partly drawn): the composite z-score came out at 0.555.

For `CCOC(=O)[C@H](CC(C)C)NC(=O)CCC1CC(OC(=O)NCc2cccc3ccccc23)CC2(CCCC(COC(=O)NCCCN3CCCC3=O)O2)O1` (stereo partly drawn), the composite z-score stood at 0.524.

As for `O=C1[C@H]2[C@H]3[C@H](O)[C@H](O)CC(=NOC[C@@H](O)COCc4ccco4)[C@@H]3CC[C@H]2C(=O)N1C[C@@H]1CCCO1`, the composite z-score was determined as 0.791.

As to `C[C@@H](c1ccccc1)N1C(=O)[C@H]2[C@H]3[C@H](O)[C@H](O)CC(=NO[C@@H]4O[C@H](CO)[C@@H](O)[C@H](O)[C@H]4O)[C@H]3CC[C@H]2C1=O`, the composite z-score stood at 0.216.

On to `COC(=O)CC=C[C@@H](C)[C@@H](C=NO[C@H](C)c1cn([C@@H]2COC[C@H]2O)nn1)NS(=O)(=O)c1ccc(C)cc1`, for which the composite z-score came to 0.486.

As to `COC(=O)NCC=Cc1nc(CCCO)co1`, the composite z-score came out at 0.432.

Turning to `CON=C(C)CCC(=O)OC[C@H]1O[C@H](c2ccccc2)C=C[C@@H]1Oc1ccc(OC)cc1`, the composite z-score turned out to be 0.19.

Take `CC(C)=CCCC(C)=CCON=C1C[C@@H](O)[C@@H](O)[C@@H]2[C@@H]3C(=O)N(c4ccc(F)cc4F)C(=O)[C@@H]3CC[C@H]12`: the composite z-score turned out to be 0.37.

In the case of `COc1cccc([C@H]2Oc3ccc(OC)cc3C(=NOC[C@@H](O)COCc3ccco3)[C@@H]2O)c1`, the composite z-score is -1.5.

For the molecule `O=c1n(Cc2cc3c(cc2Cl)OCO3)c(=O)n2n1CC[C@@H]1C(=NOCc3ccccc3)[C@H]3O[C@H]3[C@@H](O)[C@@H]12`, the composite z-score is -0.0262.

Take `COc1ccc(O[C@H]2C=C[C@@H](c3ccccc3)O[C@@H]2COC(=O)CCC(C)=NO[C@@H]2O[C@H](COC(C)=O)[C@@H](OC(C)=O)[C@H](OC(C)=O)[C@H]2OC(C)=O)cc1`: the composite z-score was found to be 0.495.

Regarding `COc1ccc(O[C@H]2C=C[C@@H](c3ccccc3)O[C@@H]2COC(=O)CCC(C)=NOC[C@@H](O)[C@H]2O[C@@H]3OC(C)(C)O[C@@H]3[C@H]2O)cc1`, the composite z-score is -0.0871.

As to `CC(C)=NO[C@H](C)c1cn([C@H](CO)Cc2ccccc2)nn1`, the composite z-score was found to be 0.0455.

On to `O=C1[C@H]2[C@H]3[C@H](O)[C@H](O)CC(=NOCc4ccccc4)[C@@H]3CC[C@H]2C(=O)N1C[C@@H]1CCCO1`, for which the composite z-score worked out at 0.625.

Values taken from PubChem BioAssay.
